Assay results as given in the supplement of paper PMC7156485.
Values joined by “and” are separate entries in the source; they are usually repeats but may differ in a detail not shown here. Equal entries are not always repeated.

These compounds were tested on TDF (assay: cell number relative to DMSO (% of DMSO); higher = more cells (less growth inhibition / toxicity)). Settings: concentration: 10 µM; 24 h.
Method in brief: (§1)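 H1.0 nuclear intensity or cell number is stated as percent of the plate control, based on the median of replicates, and HCC1569 values were smoothed for positional effects. These came from HCC1569 and TDF cells treated with compounds at 10 µM for 24 h at 37 °C in triplicate, then fixed in 3.7% formaldehyde and stained with a rabbit anti-H1.0 antibody, an AlexaFluor 647 secondary and DAPI.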
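For H1.0 immunofluorescence intensity relative to DMSO in this document: TDF is a line of transformed human dermal fibroblasts of mesenchymal origin.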
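For cell number relative to DMSO in this document: TDF denotes transformed human dermal fibroblasts of mesenchymal origin.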

Compound | cell number
CCCCCCCCCCCC=CCCCCCCC(=O)O [8(Z)-Eicosenoic acid] | 105
CC(C)(C)c1ccc(S(=O)(=O)NCc2ccc(C(=O)Nc3cccnc3)cc2)cc1 | 108
COc1ccc2c(c1OC)C(=O)OC2C1c2c(cc3c(c2OC)OCO3)CCN1C (racemic) | 96.2
CCOC(=O)C1=C(COCCN)NC(C)=C(C(=O)OC)C1c1ccccc1Cl (configuration not stated) [Amlodipine] | 106
CN(C)CCC=C1c2ccccc2Sc2ccc(Cl)cc21.Cl [Chlorprothixene hydrochloride] | 106
O=c1[nH]c(=O)c2nc3ccccc3nc2[nH]1 [Alloxazine] | 91.6
CCCCCC=CCC=CCC=CCC=CCCCC(=O)OC(COCCCCCCCCCCCCCCCC)COP(=O)([O-])OCC[N+](C)(C)C (configuration not stated) [Arachidonyl-PAF] | 100

Each compound was assayed on TDF (assay: H1.0 immunofluorescence intensity relative to DMSO (% of DMSO); higher = stronger H1.0 induction, active = 120 or more). Settings: concentration: 10 µM; 24 h.
Method in brief: as §1

Compound | H1.0 immunofluorescence intensity
O=c1cc(O)cc(C=Cc2ccc(O)c(O)c2)o1 [Hispidin] | 97 (inactive)
CS(=O)c1ccc(-c2nc(-c3ccc(F)cc3)c(-c3ccncc3)[nH]2)cc1 (configuration not stated) | 98 (inactive)
CC(C)Cc1ccc(CC(=O)O)cc1 [(4-isobutylphenyl)acetic acid] | 91.5 (inactive)
COc1cc2c(cc1OC)-c1cc(=Nc3c(C)cc(C)cc3C)n(C)c(=O)n1CC2.Cl [Trequinsin hydrochloride] | 85 (inactive)
O=C(O)CNC(=O)C(=O)O [2-(carboxymethylamino)-2-oxoacetic acid] | 93.7 (inactive)
CC(c1cc2ccccc2s1)N(O)C(N)=O (configuration not stated) [Zileuton] | 94.2 (inactive)
O=C(C1CCCCC1)N1CC(=O)N2CCc3ccccc3C2C1 (configuration not stated) [Praziquantel] | 94.8 (inactive)
Clc1ccc(CCC(Cn2ccnc2)Sc2c(Cl)cccc2Cl)cc1.O=[N+]([O-])O (configuration not stated) [Butoconazole nitrate] | 93 (inactive)
COCC(=O)NCC=Cc1ccc2ncnc(Nc3ccc(Oc4ccc(C)nc4)c(C)c3)c2c1 | 98.3 (inactive)
COc1cc2ncc(-c3ccccc3)nc2cc1OC | 94 (inactive)
CN(C)c1ccc(O)c2c1CC1CC3C(N(C)C)C(=O)C(C(N)=O)=C(O)C3(O)C(=O)C1=C2O.Cl (configuration not stated) | 95.5 (inactive)
C=CC(=O)Nc1cc2c(Nc3ccc(F)c(Cl)c3)ncnc2cc1OCCCN1CCOCC1.Cl.Cl [Canertinib] | 108 (inactive)
c1ccc(C(OC2CCN(CCCc3nn[nH]n3)CC2)c2ccccc2)cc1 [4-(benzhydryloxy)-1-[3-(1H-tetraazol-5-yl)propyl]piperidine] | 92.8 (inactive)
COc1cc2ncnc(Nc3ccc(NC(=O)c4ccccc4)cc3)c2cc1OC [Aurora Kinase Inhibitor II] | 111 (inactive)
OCC(CO)(CO)NCC(O)Cn1c2ccc(Cl)cc2c2cc(Cl)ccc21 (configuration not stated) | 125 (active)
COc1nc(C)nc(Cl)c1NC1=NCCN1.Cl [Moxonidine hydrochloride] | 92 (inactive)
N#Cc1c(-c2ccccc2)no[n+]1[O-] [4-Phenyl-3-furoxancarbonitrile] | 93.2 (inactive)
N#CC(=C(N)Sc1ccc(N)cc1)c1ccccc1C(F)(F)F [MEK1/2 Inhibitor] | 86 (inactive)
CC[N+](CC)(CC)CC(=O)Nc1c(C)cccc1C.[Br-] [Lidocaine N-ethyl bromide quaternary salt] | 88.4 (inactive)
CCOC(=O)CN1C(=O)c2ccc3c4c(ccc(c24)C1=O)C(=O)N(CC(=O)OCC)C3=O | 89.7 (inactive)
Cc1nn(C)c2nc(NNC(=O)Nc3cc(Cl)nc(Cl)c3)cc(C(C)C)c12 | 170 (active)
CCCOc1cc2c(cc1\C(C)=C/C=C/C(C)=C/C(=O)O)C(C)(C)CCC2(C)C | 90.3 (inactive)
CC(Cc1ccc(O)c(O)c1)C(C)Cc1ccc(O)c(O)c1 (configuration not stated) | 100 (inactive) and 95.2 (inactive)
CS(=O)(=O)c1ccc(C2=C(c3ccccc3)C(=O)OC2)cc1 [Rofecoxib] | 98.4 (inactive)
CCCCCC=CCC=CCC=CCC=CCCCC(=O)OC(CO)CO [2-Arachidonoylglycerol] | 97.3 (inactive)
